Measured values published in PubChem BioAssay AID686979 (National Center for Advancing Translational Sciences (NCATS), 2013).
Values joined by “and” are separate entries in the source; they are usually repeats but may differ in a detail not shown here. Identical values can stand only once. Screen size: about 420,000 compounds; about 50,000 (12%) were called active. Roughly 26% stayed inconclusive and do not appear here. The sample holds actives, similar compounds and a random draw of the others, so the mix is not that of the screen. Unmarked numbers belong to inactive results. Calls come from the whole dose curve; as a rule, active = well fitted inhibition curve with a large enough effect; inconclusive = small, poorly fitted or top-dose-only effect; inactive = flat fitted curve, though single readings scatter. Where a SMILES comes first, the peptide text is derived from it. [ ]: non-standard residue; d: D form. ξ: configuration not given here. Ac5c = NC1(C(=O)O)CCCC1; ξS = NC(CO)C(=O)O

assay: qHTS for Inhibitors of human tyrosyl-DNA phosphodiesterase 1 (TDP1): qHTS in cells in presence of CPT; conditions: chicken DT40 Tdp1-/-;hTDP1 cells + 20 nM CPT, ATP luminescence, 48 h; series mostly up to 46.2 µM; activity change, negative = growth inhibition: at the top concentration; note: nearly all actives have a fitted effect of over 55% in size
How it was run: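 Chicken DT40 Tdp1-/- cells stably complemented with human TDP1 were seeded at 400 cells/well in medium containing 20 nM camptothecin, exposed to pin-transferred compounds, and grown at 37 °C for at least 48 hr. Viability was read as ATP luminescence.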
% is set by controls: 0 for no effect and ±100 for the full control effect; potency is the fitted concentration of half-maximal effect.

Row | SMILES | activity change, negative = growth inhibition [%] | Potency
1 | Cc1ccc(/C=N/NC(=O)Cn2nc(C)c(Br)c2C)o1 | -14.3 | –
2 | Cc1ccc(OCc2cc(C(=O)N(C)CCn3ccnc3C)no2)cc1C | -13.2 | –
3 | COC(=O)[C@H](CC(C)C)NC(=O)N1CCCCC1C (some centres undefined) | -20.3 | –
4 | COc1ccc(OC)c(-c2csc(NC(=O)COC(=O)C3CC3)n2)c1 | 4.83 | –
5 | O=C1NC(c2ccccc2)Oc2ccccc21 (centres undefined) | -11.4 | –
6 | Cc1ccc(S(=O)(=O)N(CCCN(C)C)Cc2ccc3c(c2)OCO3)cc1 | – | 16.4 µM (active)
7 | COc1ccc(OC)c(Nc2nc3ccccc3n3cnnc23)c1 | – | 4.11 µM (active)
8 | CC(=O)Nc1ccc(NC(=O)CSc2nnc(C3CC3)n2-c2ccccc2)cc1 | -16.4 | –
9 | CN(C(=O)c1cccc([N+](=O)[O-])c1)c1ccccc1C(=O)NCc1ccccc1 | 2.21 | –
10 | CCc1c(C)nc2c(-c3ccccc3)c(C)nn2c1Nc1ccc(NC(C)=O)cc1 | – | inactive
11 | O=C(COc1ccccc1F)OCc1cc(=O)n2nc(C3CCCCC3)sc2n1 | -2.79 | –
12 | CCOC(=O)C(CO)NC(=O)C1(NC(C)=O)CCCC1 (centres undefined) (Ac-[Ac5c]-[ξS]-OEt) | 18 | –
13 | Cc1cccc(-n2ncc(C(=O)N3CCC(C)CC3)c2C2CCN(C(=O)OC(C)(C)C)CC2)c1 | -7.73 | –
14 | COc1cc2c(cc1OC)CN(CC(=O)Nc1ccc(F)cc1)CC2 | 0.106 | –
15 | Cc1cc2cc(CNC(=O)c3ccc(S(=O)(=O)N4CCOCC4)cc3)ccc2[nH]1 | -2.39 | –
16 | CCOc1cccc(NC(=O)c2ccc(F)c(S(=O)(=O)N(CC)c3cccc(C)c3)c2)c1 | – | 18.4 µM (active)
17 | CC(=O)Nc1ccc(NC(=O)CS(=O)(=O)c2cn(CC(=O)N3CCCCC3)c3ccccc23)cc1 | -10.5 | –
18 | CC(C)(C)Nc1c(N)c(=O)oc2ccccc12 | -22.7 | –
19 | CN(C(=O)CSc1nnc(-c2ccc(C(C)(C)C)cc2)n1C)C1CCS(=O)(=O)C1 (centres undefined) | – | inactive
20 | COC(=O)c1cccc(N(CC(=O)NCC2CCCO2)C(=O)CCC(=O)Nc2cc(C)on2)c1 (centres undefined) | 12.7 | –
21 | CCN(CC)S(=O)(=O)c1ccc(N2CCOCC2)c(C(=O)O)c1 | 0.809 | –
22 | O=C(Nc1ccccc1Cl)/C(Cl)=C(\Cl)S(=O)c1ccccc1 (centres undefined) | – | 0.164 µM (active)
23 | Cc1cc(C)cc(C(=O)NC(CC(N)=O)c2ccc(N3CCC(N4CCCCC4)CC3)c([N+](=O)[O-])c2)c1 (centres undefined) | 2.09 | –
24 | CCOC(=O)c1ccc(NC(=O)Cn2cnc3cc(C)c(C)cc32)cc1 | – | 1.16 µM (active)
25 | CC(C)c1cc(C(=O)N/N=C/c2ccoc2)c(O)c(C(C)C)c1 | 11.1 | –

Row | SMILES | activity change, negative = growth inhibition [%] | Potency
26 | CC(=O)Nc1ccc(NC(=O)[C@@H](NC(=O)c2cccc(C)c2)C(C)C)cc1 | 6.73 | –
27 | Cc1nc2c(-c3ccccc3)c(C)[nH]n2c(=O)c1Cl | -0.299 | –
28 | CCN1CCC2(CC1)N=C(c1ccc(F)cc1)C(=S)N2C(=O)c1ccc(C)cc1 | – | 8.2 µM (active)
29 | CC(=O)N1CCCc2cc(S(=O)(=O)N3CCCC(C(=O)N4CCN(c5cccc(Cl)c5)CC4)C3)ccc21 (centres undefined) | – | 2.31 µM (active) and 8.2 µM (active)
30 | CC(C)CNC(=O)C(=O)NCC(c1ccc2c(c1)OCO2)N1CCOCC1 (centres undefined) | 3.18 | –
31 | CSCC(=O)N1CCCC(C(=O)c2cc(F)ccc2F)C1 (centres undefined) | -5 | –
32 | COc1ccc(N)c(C)c1 | 5.04 | –
33 | COc1ccc(C(F)(F)F)cc1N/C=C\c1nnnn1-c1ccc(C)cc1 | -1.88 | –
34 | CCCC(=O)NC(C)C(c1cccs1)N1CCN(c2ccccc2)CC1 (centres undefined) | -14 | –
35 | Cc1ccc(CNCc2ccc3c(c2)OCO3)c(C)c1 | 20.3 | –
36 | CCOc1ccc(N/C(N)=N/c2nc(C)c(C)c(=O)[nH]2)cc1 | -2.74 | –
37 | Cc1nc(SCC(=O)Nc2ccc(C(=O)O)cc2)n[nH]1 | 9.68 | –
38 | Nc1nc(SCC(=O)Nc2ccc(Cl)c([N+](=O)[O-])c2)n[nH]1 | -16.2 | –
39 | Nc1nnc(SCC(=O)OCc2ccc(Cl)c(Cl)c2)s1 | -26.2 | –
40 | CC(C)(C)Cc1nnc(NC(=O)c2cc(-c3ccccc3)nc3ccccc23)s1 | 1.81 | –
41 | O=C(NN1C(=O)C2CCCCC2C1=O)c1ccco1 (centres undefined) | 4.06 | –
42 | C#CCOCCOCCOCCNc1nc(N2CCN(C(=O)[C@H](CCC(=O)O)n3cc(CN)nn3)CC2)nc(N2CCN(C(=O)[C@H](CCC(=O)O)n3cc(CN)nn3)CC2)n1 | 33 | –
43 | O=C(COc1ccc(Cl)cc1Cl)NCCCNC(=O)c1cnccn1 | 2.77 | –
44 | Cc1noc(C)c1C(=O)NCC1COc2ccccc2O1 (centres undefined) | -23.6 | –
45 | CC(C)Cc1oc(C(=O)O)cc1CN | -6.65 | –
46 | O=C(c1ccc(C(F)(F)F)cc1)N1CCC(c2nc(-c3ccc(S(=O)(=O)N4CCCC4)cc3)no2)CC1 | – | 20.6 µM (active)
47 | OCCn1c(-c2ccccc2)csc1=Nc1ccccc1 | – | 25.9 µM (active)
48 | CCCc1cc(=O)oc2c(C)c(OCC(=O)NCc3ccccn3)ccc12 | -14.6 | –
49 | CC(=O)c1nn(-c2cccc(C(F)(F)F)c2)c(=O)[nH]c1=O | -7.71 | –
